# Screening results deposited in PubChem BioAssay by several laboratories.
# This is a sample that favours compounds with a hit; in the whole collection about 2.7% have one here.
# SKN-1 inh: C. elegans SKN-1 inhibition. inhibition, % at 21.8 µM. 360,000 compounds, 0.49% hits. C. elegans VP596 Pgst-4::GFP/RFP ratio, acrylamide-induced, 24 h;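 active means interference check ratio from 0.5 to 1.5 plus GFP to RFP signal ratio inhibition reaching or exceeding a fixed threshold, cut at about 30% in these data, passing the limit was not always enough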
# CFTR F508del cor: correctors of CFTR F508del function in bronchial epithelial cells | CFBE cells, YFP halide quenching; stimulated with forskolin plus potentiator P3; % fluorescence drop versus neutral controls | activity (quench increase), % at 7.58 µM | 350,000 compounds, 0.36% hits | AID 720511;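 active means mean added fluorescence quench of at least 8% versus neutral control, with both replicates also reaching 8%; inconclusive means only one of the mean or replicate conditions met; inactive means mean below 8% and not both replicates reaching 8%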;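 further: cells transiently co-express mutant CFTR-F508del with the halide-sensitive YFP; corrector assay measuring rescue of mutant channel to the surface after 24 h compound exposure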
# MPTP inh: permeability transition pore inhibition; isolated mouse mitochondria, Ca2+ swelling absorbance, 30 min; inhibition, % at 10 µM; 360,000 compounds, 1.4% hits;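 active means inhibition of 50% or more, scaled per plate between neutral and stimulator controls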;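 further: 0% = DMSO wells given calcium and 100% = 1 mM EGTA wells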
# ATG4B inhibitor: inhibitors of human ATG4B cysteine protease | ATG4B cleavage of LC3-PLA2, NBD-HPC fluorescence, 1 h | Q9Y4P1 | inhibition, % at 8.33 µM | 340,000 compounds, 0.51% hits; in the data active means inhibition above about 40%
# Target sequence (Q9Y4P1 whole entry, looked up): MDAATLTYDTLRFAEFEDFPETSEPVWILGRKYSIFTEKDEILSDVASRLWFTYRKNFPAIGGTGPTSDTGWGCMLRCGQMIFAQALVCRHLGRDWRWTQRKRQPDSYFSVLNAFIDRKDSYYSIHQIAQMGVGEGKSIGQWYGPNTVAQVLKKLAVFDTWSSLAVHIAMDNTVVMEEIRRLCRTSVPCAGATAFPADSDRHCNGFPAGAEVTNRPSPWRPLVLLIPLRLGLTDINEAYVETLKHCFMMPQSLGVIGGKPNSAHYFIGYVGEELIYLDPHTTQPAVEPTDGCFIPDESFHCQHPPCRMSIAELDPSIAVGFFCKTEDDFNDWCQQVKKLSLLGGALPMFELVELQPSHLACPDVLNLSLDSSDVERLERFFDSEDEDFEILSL
# NRP1-CendR mod: NRP-1/CendR interaction modulation | FAM-RPARPAR peptide binding to NRP-1, fluorescence polarization | inhibition, % at 25 µM | 360,000 compounds, 0.85% hits | AID 602438;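 active means inhibition or corrected inhibition above about 18%, plus a signal ratio from 0.5 to 1.5, limit read from the data, passing the limit was not always enough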
# MPTP counter: Rhodamine 123 counter-screen of mitochondrial pore hits; shares compounds with MPTP inh; isolated mitochondria, membrane potential, Rhodamine 123 fluorescence; inhibition, % at 10 µM; 5,000 compounds, 78% hits; in the data active means inhibition above about 22%;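 further: 0% = DMSO vehicle and 100% = positive control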
# MPTP abs DR: MPTP inhibition, dose response swelling confirmation; shares compounds with MPTP inh; isolated mitochondria swelling, absorbance; IC50, µM; 780 compounds, 58% hits; in the data active means IC50 below about 20 µM
# MPTP counter DR: counter-screen for mitochondrial permeability transition pore inhibitors, dose response; shares compounds with MPTP inh; isolated mitochondria counterscreen, fluorescence read-out; IC50, µM; 780 compounds, 49% hits; AID 651564; in the data active means IC50 below about 80 µM
# * marks the source's active call; other numbers are inactive results; i = inactive; ? = inconclusive; · = not tested or not shown; + = active, no number.
SMILES,SKN-1 inh,CFTR F508del cor,MPTP inh,ATG4B inhibitor,NRP1-CendR mod,MPTP counter,others
Cc1oc(C(C)(C)C)cc1C(=O)NCc1ccc2c(c1)OCO2,11.6,-5.4,63.1*,-0.5,-14.3,28.3*,
COc1ccc(CNC(=O)Cc2nn(C)c(=O)c3ccccc23)cc1,-1.9,·,61.2*,-6.3,9.0,51.2*,
CCNC(=O)C[C@@H]1CC[C@H]2[C@@H](COC[C@H](O)CN2C(=O)C2CCOCC2)O1,·,0.3,·,·,·,·,
S=C(Nc1ccc(Oc2ccccc2)cc1)NC1CCCC1,11.7,·,86.6*,9.7,2.8,83.9*,
O=C(c1cc2sccc2n1Cc1ccccc1)N1CCN(c2nc3ccccc3s2)CC1,5.7,·,101.9*,-10.3,-2.2,102.1*,
NC(Cc1ccc(O)c([N+](=O)[O-])c1)C(=O)O (stereo not given),1.6,·,-0.5,-7.4,-2.0,·,
N=C1/C(=C\c2coc3ccc(O)cc3c2=O)C(=O)N=C2SC=CN12,5.2,1.8,1.3,-11.3,132.9,·,
Fc1ccccc1CNC(=S)Nc1cccc(C(F)(F)F)c1,-5.3,·,73.8*,33.8,-5.4,97.3*,
CC1CCc2c(sc(NC(=O)c3ccccc3C(=O)O)c2C#N)C1 (stereo not given),0.4,-2.0,-1.9,4.2,3.4,·,
Nc1ccc2ccc(O)cc2c1,19.6,-2.6,0.2,-11.2,-5.3,·,
OC1OC2COC(c3ccccc3)OC2C(O)C1O (stereo not given),·,-2.4,·,·,·,·,
CCCC1C(c2ccco2)NC(c2ccco2)CC1(C)O (stereo not given),-5.2,·,78.2*,0.2,-12.9,3.6,MPTP abs DR=>100;MPTP counter DR=>80
Cc1ccc2nc(-c3ccc(NS(=O)(=O)c4ccc(F)c(F)c4)cc3)sc2c1,8.6,·,59.5*,7.8,3.6,71.3*,
CCOC(=O)c1nc(C)nc(Sc2n[nH]c(-c3cc(C(F)(F)F)cc(C(F)(F)F)c3)n2)c1C,-8.1,0.9,65.3*,-7.3,-7.7,71.7*,
Cn1nc(C(C)(C)C)cc1C(=O)NCc1ccc2c(c1)OCO2,-10.6,-2.8,100.8*,3.3,3.9,105.0*,
Cc1cc(OCC(=O)Nc2ccncc2)ccc1Cl,7.7,-2.9,98.2*,0.2,6.9,88.2*,
Cc1ccc(S(=O)(=O)N2C[C@@H]3[C@H](c4ccccc42)[C@H](CO)N3Cc2cccnc2)cc1,·,3.7,·,·,·,·,
O=C(Nc1ccc(F)cc1)C1C2CCC3C(CCC21)C3(Cl)Cl (stereo not given),15.1,-0.3,61.7*,-1.1,5.3,73.6*,
Brc1ccc(N/N=C(/N=Nc2nn[nH]n2)c2ccccc2)cc1,-6.4,-3.0,85.0*,37.3,41.7*,29.9*,
S=C(NCC1CCCCC1)Nc1cccnc1,-8.7,-1.8,0.8,-4.3,-4.6,·,
C[C@H](CO)N1C[C@H](C)[C@H](CN(C)Cc2ccc(C(F)(F)F)cc2)Oc2ccc(NC(=O)Cn3cnnn3)cc2CC1=O,·,-2.1,·,·,·,·,
CC(c1ccco1)N(C(=O)Nc1ccc(Cl)cc1)c1ccccn1 (stereo not given),-19.3,·,85.4*,-1.7,4.8,98.3*,
O=[N+]([O-])c1ccc2nc(/C=C/c3ccc(Cl)cc3)[nH]c2c1,28.2,·,90.0*,-20.7,-19.5,80.1*,
CN(C)CC/C=C1/c2cc(F)ccc2CSc2ccc(F)cc21,10.7,·,72.3*,3.8,7.2,-2.5,MPTP abs DR=14*;MPTP counter DR=>80
O=C(CN1CCCCCC1)Nc1ccccc1F,-4.0,·,0.8,-8.6,-3.1,·,
SMILES,SKN-1 inh,CFTR F508del cor,MPTP inh,ATG4B inhibitor,NRP1-CendR mod,MPTP counter,others
Cc1cc(C(=O)NC2CCCc3c2cnn3-c2ccc(C)c(C)c2)n(C)n1 (stereo not given),2.5,2.0,93.0*,2.2,0.5,87.1*,
O=C([C@H]1[C@H](CO)[C@H]2Cn3c(ccc(-c4ccccc4F)c3=O)[C@@H]1N2C(=O)C1CC1)N1CCOCC1,·,-1.7,·,·,·,·,
O=C(c1cccc(F)c1)N1CC(=O)N2[C@H](CO)[C@H](c3ccc(-c4ccccc4F)cc3)[C@@H]2C1,·,1.5,·,·,·,·,
CCN(CC)S(=O)(=O)c1cc(C(=O)OCC(=O)c2ccc3c(c2)NC(=O)CO3)ccc1Cl,0.4,·,85.1*,-17.6,-4.3,59.2*,
OC[C@@H]1[C@@H](c2ccc(/C=C/c3ccccc3)cc2)[C@@H]2CN(Cc3ccncc3)CCCCN12,·,1.4,·,·,·,·,
CN(C)CCCN(C(=O)c1ccc(S(=O)(=O)N2CCCCCC2)cc1)c1nc2c(F)cc(F)cc2s1,2.3,1.4,88.1*,3.2,-8.3,-11.6,MPTP abs DR=4.26*;MPTP counter DR=>80
CN(c1ccccc1)S(=O)(=O)c1ccc(C(=O)NNC(=O)c2ccccc2)cc1,15.4,-3.5,-1.5,3.1,-21.2,·,
CN(CC(=O)Nc1ccc(Cl)c(Cl)c1)C1CCCCC1,0.7,0.0,1.5,11.3,-2.2,·,
O=C(NC1CCCCC1)c1sc(=S)n2c1[nH]c(=O)c1ccccc12,0.5,·,89.9*,37.4,-18.5,92.3*,
Cc1ccc2nc(-c3ccc(N4C(=O)CC(N5CCN(CCO)CC5)C4=O)cc3)sc2c1 (stereo not given),-1.5,·,94.5*,-3.2,0.1,-5.9,MPTP abs DR=18.6*;MPTP counter DR=>80
COc1cc(C(=O)Nc2ccc(Cl)c(C(F)(F)F)c2)cc(OC)c1OC,3.4,·,80.8*,-5.0,7.4,77.4*,
Cc1ccc(S(=O)(=O)Nc2ccc3nc(N)sc3c2)cc1,-28.5,·,84.7*,-10.2,-5.8,37.5*,
COc1ccc(NC(=O)N(C)C[C@@H]2Oc3ccc(N(C)C)cc3CC(=O)N([C@H](C)CO)C[C@@H]2C)cc1,·,2.3,·,·,·,·,
Cc1cc(C(=O)CN2CCN(CC(=O)Nc3cccc(F)c3)CC2)c(C)n1C1CC1,2.9,1.9,0.5,-11.9,-7.7,·,
Cc1ccc(N/N=C(\C#N)C(=O)c2ccsc2)cc1,-8.1,-0.7,51.7*,4.5,-15.9,71.9*,
Clc1ccc(Cn2nnc(-c3ccc(CN4CCOCC4)cc3)n2)cc1,29.6,·,0.9,-5.6,9.1,·,
Cc1ccc(NC(=O)CSc2ncnc3ccccc23)cc1S(=O)(=O)N1CCCCCC1,11.0,3.1,62.1*,-4.1,-3.7,81.0*,
Cc1ccc(S(=O)(=O)N(C)C[C@@H]2OCc3ccccc3-c3ccccc3C(=O)N([C@@H](C)CO)C[C@@H]2C)cc1,·,-5.3,·,·,·,·,
COc1cccc(NC(=S)Nc2ccc(Br)cc2Cl)c1,-9.2,2.1,55.5*,-4.2,14.4,68.8*,
O=C1C=C(NCc2ccccc2)C2(CCCCC2)O1,-0.4,·,1.6,-3.5,-9.1,·,
